# Rows were chosen to be rich in hits. Some 2.1% of all compounds tested hit in one or more screens of this group.
# GalR3 antag = human GalR3 antagonism | inhibition, % at 3 µM | AID 651719 | HEK293 GalR3-CNG cAMP membrane potential fluorescence; galR3 body fused to GalR1 C-terminus | 0.44% of 360,000 active | O60755;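 active means inhibition above the screen-wide average plus 3 SD, cut at about 13% in these data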;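 further: forskolin and galanin both at EC90 stimulate the cells; cAMP rise reported by CNG channel membrane potential dye signal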
# Gli-Sufu block = antagonists of Gli-Sufu signaling; Sufu-KO-LIGHT fibroblasts, Gli luciferase reporter luminescence; inhibition, % at 5 µM; 0.74% of 340,000 active; AID 588413;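 active means inhibition above about 55%, limit read from the data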
# HIV Env fusion = inhibitors of HIV Env-mediated cell fusion; HeLa-JRFL Env/CEM21 cell fusion, luciferase; inhibition, % at 12.3 µM; 1.1% of 360,000 active;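 active means mean replicate inhibition score of at least 50 and every replicate individually at or above 50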
# NR2F2 inh = NR2F2 (human) inhibition, primary screen; P24468; HEK293T NGFI-A luciferase reporter, luminescence; 0.7% of 370,000 active; inhibition, % at 8.6 µM;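 active means inhibition above a per-plate cutoff, mean inhibition of test wells between control levels plus 3 SD, cut at about 38% in these data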;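 further: cells cotransfected with COUP-TFII expression vector driving the NGFI-A reporter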
# Target sequence (P24468 whole entry, looked up): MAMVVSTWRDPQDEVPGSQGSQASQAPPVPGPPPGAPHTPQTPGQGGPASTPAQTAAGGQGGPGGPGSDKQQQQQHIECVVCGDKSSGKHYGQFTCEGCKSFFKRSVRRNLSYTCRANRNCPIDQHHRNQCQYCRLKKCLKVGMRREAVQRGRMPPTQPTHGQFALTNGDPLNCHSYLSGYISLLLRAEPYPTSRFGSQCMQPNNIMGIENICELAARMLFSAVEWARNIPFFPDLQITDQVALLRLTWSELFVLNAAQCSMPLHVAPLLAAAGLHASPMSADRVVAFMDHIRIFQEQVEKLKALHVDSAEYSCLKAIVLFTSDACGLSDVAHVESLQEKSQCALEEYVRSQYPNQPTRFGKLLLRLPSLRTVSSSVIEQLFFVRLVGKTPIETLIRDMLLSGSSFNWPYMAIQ
# aDG glyco act = increases alpha dystroglycan glycosylation; Pro5-aDG cells, alpha-DG glycosylation AlphaScreen (IIH6); 0% Pro5, 100% B10-LARGE cell signal; activation, % at 10 µM; 0.22% of 360,000 active; AID 624168;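 active means activation of at least 8% versus controls, or a plate z-score of at least 8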;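 further: Pro5 are CHO cells carrying HIG-tagged alpha-DG that lacks glycosylation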
# aDG glyco conf = confirmation of alpha dystroglycan glycosylation activators | shares compounds with aDG glyco act | Pro5-aDG cells, alpha-DG glycosylation, IIH6 AlphaLISA; scaled to LARGE-overexpressing B10 cells as 100% | activation, % at 10 µM (by protocol) | 17% of 600 active | AID 651671;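 active means activation of at least 7% in one or more replicates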;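 further: cells exposed to compound for two days before detection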
# A number is an active result; – = inactive; · = no result given.
SMILES,GalR3 antag,Gli-Sufu block,HIV Env fusion,NR2F2 inh,aDG glyco act,aDG glyco conf
COc1ccc(CN(C)C[C@H]2Oc3c(NS(C)(=O)=O)cccc3C(=O)N([C@@H](C)CO)C[C@@H]2C)cc1,·,·,–,·,·,·
CCn1c(=N)n(CC(=O)c2ccc(Cl)c(Cl)c2)c2ccccc21,–,–,–,–,8.0,9.1
C[C@@H]1CN([C@H](C)CO)C(=O)c2cc(NS(=O)(=O)c3ccc(F)cc3)ccc2O[C@H]1CN(C)Cc1ccccc1,·,·,–,·,·,·
C=CCNc1nc(-c2sc(NC(C)=O)nc2C)cs1,–,–,–,–,–,·
CN[C@H]1CCc2cc(OC)c(OC)c(OC)c2-c2ccc(N(C)CC(OC)OC)c(=O)cc21,–,–,–,–,–,·
O=C(Nc1ccccc1)c1cc(C2CCCN(C(=O)CCc3ccccc3)C2)on1 (configuration not stated),–,·,–,–,–,·
CC(=O)N(C)C[C@H]1Oc2ncc(C3=CCCC3)cc2C(=O)N([C@@H](C)CO)C[C@H]1C,·,·,–,·,·,·
O=C1C(Cl)=C(NCc2ccco2)C(=O)c2ccccc21,–,–,–,–,10.8,10.2
C=CCNC(=S)N/N=C/c1ccc(OCc2ccccc2Cl)cc1,–,–,–,–,6.5,–
Cc1ccc(-n2ncc(C(=O)Nc3cc(Cl)ccc3C)c2C2CCNCC2)cc1C,–,–,–,–,–,·
CCC(=O)N1c2ccc(S(=O)(=O)N3CCN(c4ccc([N+](=O)[O-])cc4)CC3)cc2CC1C (configuration not stated),–,57.5,–,–,8.8,–
O=C(NCCc1ccccc1)c1ccc(-c2ccc(F)cc2)o1,–,–,–,–,5.1,–
CC(=O)c1ccc(N2CCC(c3cc(-c4ccc(Cl)cc4Cl)n[nH]3)CC2)c([N+](=O)[O-])c1,–,–,–,–,8.8,–
CCN1CCc2c(sc(NC(=O)c3ccc(S(=O)(=O)N4CCOCC4)cc3)c2C(N)=O)C1,·,–,–,–,88.4,–
C[C@@H]1CN([C@@H](C)CO)C(=O)Cc2cc(NC(=O)CCCCCC(=O)Nc3ccccc3N)ccc2O[C@H]1CN(C)C(=O)NC1CCCCC1,·,·,–,·,·,·
c1ccc(-c2noc(-c3ccncc3)n2)nc1,–,–,·,–,–,·
O=C(NC1CCCC1)N[C@H]1CC[C@@H](CC(=O)N2CCOCC2)O[C@@H]1CO,·,·,–,·,·,·
CNC(=O)CSc1nc2cc(S(=O)(=O)Nc3ccccc3OC)ccc2o1,–,–,–,–,–,·
CCN1CCc2c(sc(NC(=O)c3ccc(S(=O)(=O)N4CCCCCC4)cc3)c2C(=O)NC)C1,–,–,–,–,25.7,–
O=C(C[C@H]1C[C@H]2c3cc(NC(=O)C4CCOCC4)ccc3O[C@H]2[C@H](CO)O1)NCC1CC1,·,·,–,·,·,·
C=CCn1c(=N)n(CC(=O)c2ccc(Cl)cc2)c2ccccc21,–,–,–,–,6.7,6.3
Clc1ccc(-c2c[n+](Cc3ccc(Br)cc3)c3n2CCCCC3)cc1,–,–,–,–,–,·
CC(C)NC(=S)N/N=C1\CCCCC1C1CCCCC1 (configuration not stated),–,–,–,–,7.2,–
CCCC(=O)N(Cc1cc(=O)[nH]c2ccccc12)c1ccccc1,–,–,–,–,5.6,–
CC1CCCN(S(=O)(=O)c2ccc(C(=O)Nc3sc4c(c3C(N)=O)CCN(C)C4)cc2)C1 (configuration not stated),–,–,–,–,47.5,3.7
Cc1ccc2ccc3cccnc3c2n1,–,–,–,–,3.6,4.7
CCN(Cc1nc2cc(Cl)ccc2c(=O)[nH]1)C(=O)c1nn(C)c(=O)c2ccccc12,–,–,–,–,–,·
CC(C)N1CCc2c(sc(NC(=O)C3CCCCC3)c2C(N)=O)C1,·,–,–,–,8.2,–
COc1ccc(-n2c(C)cc(C3=NNC(=NC4CC4)SC3)c2C)cc1,–,·,–,–,–,·
CCC1Nc2ncnc(N3CCc4ccccc4C3)c2N(Cc2ccc(Cl)cc2)C1=O (configuration not stated),–,–,–,–,15.7,–

# Screening results: PubChem, several laboratories
